{
  "source": "PubChem BioAssay AID598",
  "about": "(SRMLSC, 2007)",
  "note": "About 5,100 (6%) of roughly 85,000 compounds were called active. This excerpt belongs to a sample that is enriched for actives. Unmarked numbers belong to inactive results.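 Rule for the calls: active = viability at or below 40%; inactive = viability above 40%.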",
  "data": [
    {"assay": "proliferation blockers of H69AR lung cancer cells, primary screen, cell-based, human, 86K library (AID 598);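 note: multidrug resistant small cell line overexpressing MRP-1 efflux transporter; 100% = mean luminescence of untreated control wells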", "conditions": "H69AR lung tumor viability, ATP luminescence, 72 h; at 10 µM; active compounds read low", "values": [
      {"smiles": "CCOc1ccc2c(c1)C(c1ccc(C)cc1)=NNC(c1ccc(C)cc1)=N2", "viability": "21% (active)"},
      {"smiles": "CC(C)CNC(=O)CC(c1ccccc1)c1c(O)ccc2ccccc12", "note": "(stereo unspecified)", "viability": "92.8%"},
      {"smiles": "CCn1cc(C(=O)NC2CCCCCC2)c(=O)c2cc(S(=O)(=O)N3CCCCC3)ccc21", "viability": "30.1% (active)"},
      {"smiles": "Oc1ccc(-c2onc3ccc(Cl)cc23)cc1", "viability": "98.2%"},
      {"smiles": "O=C1C2N=NN(CC(=O)N3N=C(c4cccc5ccccc45)CC3c3ccccc3)C2C(=O)N1c1ccccc1", "note": "(stereo unspecified)", "viability": "70.5%"},
      {"smiles": "COCc1nc2ccccc2n1Cc1ccccc1Br", "viability": "98.2%"},
      {"smiles": "Cc1c(NC(=O)c2coc(=O)c(Br)c2)c(=O)n(-c2ccccc2)n1C", "viability": "2.66% (active)"},
      {"smiles": "COc1ccc(-c2nc3ccccc3n2CCC(C)C)cc1OC", "viability": "28.8% (active)"},
      {"smiles": "COc1ccc2nc(SCC(=O)Nc3c(C)cc(C)cc3C)[nH]c2c1", "viability": "71.7%"},
      {"smiles": "CCOC(=O)c1c(NC(=O)CSc2nnc(CNc3ccc(C)cc3C)o2)sc(C)c1C", "viability": "92.8%"},
      {"smiles": "C=CCn1c(N)c(C(=O)OCC(C)C)c2nc3ccccc3nc21", "viability": "93.2%"},
      {"smiles": "O=C(c1ccc(Cl)cc1)c1ccc(OCC(O)CN2CCCCC2)cc1", "note": "(stereo unspecified)", "viability": "64.1%"},
      {"smiles": "Oc1ccc(-c2csc(Nc3cccnc3)n2)cc1", "viability": "54.4%"},
      {"smiles": "COc1ccc(N2CCN(C(c3cc4ccc(C)cc4[nH]c3=O)c3nnnn3C3CCCC3)CC2)cc1", "note": "(stereo unspecified)", "viability": "86.9%"},
      {"smiles": "CC(C)(C)C(=O)Cn1c(NCCO)nc2ccccc21", "viability": "98%"},
      {"smiles": "Cn1c(=O)c2c(ncn2CC(=O)N2CCN(c3ccccc3)CC2)n(C)c1=O", "viability": "105%"},
      {"smiles": "CCCCNC(=O)C1(c2ccc(OC)cc2)CCOCC1", "viability": "93.8%"},
      {"smiles": "CCOc1cc(C(=S)N2CCOCC2)ccc1O", "viability": "85.1%"},
      {"smiles": "Cn1c(=O)c2c(SCC(=O)N3CCOCC3)nc(C3CC3)nc2n(C)c1=O", "viability": "81.8%"},
      {"smiles": "COc1ccc(CNc2ccc3c(c2)CCC3)cc1OC", "viability": "104%"},
      {"smiles": "CS(=O)(=O)N(CC(=O)Nc1ccc(Cl)c(Cl)c1)C1CCCCC1", "viability": "16.6% (active)"},
      {"smiles": "Cc1ccc(-c2cc(C(=O)NCC3CCCO3)c3ccccc3n2)o1", "note": "(stereo unspecified)", "viability": "87.9%"},
      {"smiles": "Cc1ccc(C2(C(F)(F)F)N=C3Sc4cc(C)cc(C)c4N3C(=O)N2)cc1", "note": "(stereo unspecified)", "viability": "101%"},
      {"smiles": "Cc1ccccc1NC(=O)Cc1nnc(SCC(=O)N2CCN(c3ccccc3)CC2)n1C", "viability": "94%"},
      {"smiles": "COc1cccc2c1OCC1COc3c(c(=O)n(C)c(=O)n3C)C21", "note": "(stereo unspecified)", "viability": "94.9%"},
      {"smiles": "COc1ccc(Br)cc1/C=N/n1c(C)nnc1C", "viability": "28.1% (active)"},
      {"smiles": "COCCn1c(SCc2nnc(-c3ccc(OC)c(OC)c3)o2)nc2sc3c(c2c1=O)CCC3", "viability": "51.5%"},
      {"smiles": "COc1ccc(-n2nnnc2SCC(=O)c2ccc(OC)c(OC)c2)cc1", "viability": "92%"},
      {"smiles": "COc1ccccc1N=C(C)C1=C(O)COC1=O", "viability": "92.4%"},
      {"smiles": "CNC(=O)CSc1nnc(CCc2ccccc2)n1-c1ccccc1", "viability": "83.2%"},
      {"smiles": "CCSc1ccccc1C(=O)NCc1ccc(OC)cc1", "viability": "92.6%"},
      {"smiles": "CCN1CCN(c2c(Cl)cccc2NC(=O)c2ccc(Br)o2)CC1", "viability": "90.5%"},
      {"smiles": "CCOc1ccccc1NC(=O)c1cccnc1", "viability": "87.4%"},
      {"smiles": "Cc1ccc(SCC(=O)c2cc(C)c(OC(=S)N(C)C)c(C)c2)cc1", "viability": "64.6%"},
      {"smiles": "COc1cc(-c2nc(-c3ccncc3)no2)cc(OC)c1OC", "viability": "88.6%"},
      {"smiles": "COc1cccc2sc(Nc3nc(C)c(C(C)=O)s3)nc12", "viability": "32.5% (active)"},
      {"smiles": "Cc1ccccc1N1CCN(CCCOc2ccc3c(C)cc(=O)oc3c2)CC1", "viability": "58.7%"},
      {"smiles": "Cc1ccc(C)c(N(CC(=O)NCc2ccco2)C(=O)CCC(=O)Nc2ccccn2)c1", "viability": "98.1%"},
      {"smiles": "Cc1ccc(Cc2c(C)nc3nc(SCC(=O)NCCN4CCOCC4)nn3c2C)cc1", "viability": "93.9%"},
      {"smiles": "O=C1c2ccccc2C(=O)N1CCCc1nc(-c2ccccc2)no1", "viability": "95.5%"},
      {"smiles": "O=C1NC(c2cc3c(cc2Cl)OCO3)Oc2ccccc21", "note": "(stereo unspecified)", "viability": "32.9% (active)"},
      {"smiles": "C=CCn1c(SCC(=O)/C(C#N)=C(\\C)N)nc2sc(C)c(C)c2c1=O", "viability": "6.3% (active)"},
      {"smiles": "COc1ccc(-c2cc(C(F)(F)F)nc(S(C)(=O)=O)n2)cc1OC", "viability": "1.78% (active)"},
      {"smiles": "Cc1nnc(NC(=O)CSc2nccn2-c2cccc(C)c2C)s1", "viability": "29.5% (active)"},
      {"smiles": "CCCCNC(=O)CSc1nnc(-c2ccco2)n1C", "viability": "81.6%"},
      {"smiles": "CC(C)(C)c1nc2ccccc2c(=O)n1N1C(=O)c2ccccc2C1=O", "viability": "63.5%"},
      {"smiles": "O=C(Oc1ccccc1C(=S)N1CCCCC1)c1cc([N+](=O)[O-])cc([N+](=O)[O-])c1", "viability": "94.3%"},
      {"smiles": "COc1ccc(S(=O)(=O)N/N=C\\c2ccc(OC)c(COc3ccc(C)cc3[N+](=O)[O-])c2)cc1", "viability": "29.6% (active)"},
      {"smiles": "Clc1ccc(C2=CSC3=Nc4cccc5cccc(c45)N23)cc1", "viability": "27.7% (active)"},
      {"smiles": "COC(=O)C1=C(C(=O)OC)C2(OC1c1ccc(Br)cc1)C(=O)c1ccccc1C2=O", "note": "(stereo unspecified)", "viability": "106%"},
      {"smiles": "O=C1C2C3C=CC(C4CC34)C2C(=O)N1/N=C/c1ccc(-c2ccccc2[N+](=O)[O-])o1", "note": "(stereo unspecified)", "viability": "86.5%"},
      {"smiles": "c1ccc(Nc2nc(-c3ccncc3)cs2)nc1", "viability": "86.7%"},
      {"smiles": "O=c1c2ccccc2nc2n1C1(CCCCC1)Cc1ccccc1-2", "viability": "83.7%"},
      {"smiles": "CCOc1ccc(C(=O)NC2CCN(C(=O)Nc3ccccc3OC)CC2)cc1", "viability": "79%"},
      {"smiles": "Cc1nnc(NCCO)c2ccccc12", "viability": "89.8%"},
      {"smiles": "CCOn1c(SC(C)C)nc2ccccc2c1=O", "viability": "103%"},
      {"smiles": "CCOCCn1c(C(C)C)nc2ccccc21", "viability": "102%"},
      {"smiles": "Cc1c(C=O)c2ccccn2c1C(=O)c1ccncc1", "viability": "87.6%"},
      {"smiles": "CCCCOc1ccc(CSC(=N)N)cc1[N+](=O)[O-]", "viability": "5.08% (active)"},
      {"smiles": "COc1ccc(C2C(C(C)=O)=C(O)C(=O)N2c2nccs2)cc1", "note": "(stereo unspecified)", "viability": "106%"},
      {"smiles": "COC(=O)NC1(C(F)(F)F)NC(=O)N(C2CCCCC2)C1=O", "note": "(stereo unspecified)", "viability": "103%"},
      {"smiles": "COc1cc(OC)cc(-c2cc3nc(C4CCN(C(=O)OC(C)(C)C)CC4)cc(=O)n3[nH]2)c1", "viability": "106%"},
      {"smiles": "C#CCN1C(=O)C(O)(CC(=O)c2cc(OC)ccc2OC)c2ccccc21", "note": "(stereo unspecified)", "viability": "17.6% (active)"},
      {"smiles": "N#CCSc1nc2ccccc2c(=O)n1-c1ccccc1", "viability": "77%"},
      {"smiles": "CCC(C)NC(=O)CCCc1ccccc1", "note": "(stereo unspecified)", "viability": "86.3%"},
      {"smiles": "O=C(Nc1cccc(F)c1)c1ccc(S(=O)(=O)N2CCCC2)cc1", "viability": "84.8%"}
    ]}
  ]
}
